Records with an inconclusive call do not appear. A call without a number means that no potency is given here. Calls of active or inactive are those of the source. Unless noted, calls come from the whole dose curve; as a rule, active = well fitted curve in the direction sought with a large enough effect in the repeat runs; inconclusive = weak or mixed curves; inactive = no such curve, though single readings can be large; an effect the other way counts as inactive or inconclusive.
Assays:
[1] = qHTS assay to identify small molecule antagonists of the progesterone receptor (PR) signaling pathway - cell viability counter screen (AID 1346798); note: nearly all actives have a fitted effect of over 50% in size; note: potency is the fitted concentration of half-maximal effect
How it was run: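 Measures cytotoxicity in parallel with the PR antagonist reporter read: HEK293T PR-UAS-bla cells get compound and R5020 for 16 hr, and remaining viable cells are quantified by CellTiter-Glo luminescence.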

[2] = qHTS assay to identify small molecule agonists of the progesterone receptor (PR) signaling pathway - cell viability counter screen (AID 1346799; calls by dose curve; note: nearly all actives have a fitted effect of over 45% in size; note: potency is the fitted concentration of half-maximal effect)
How it was run: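 Using the same plates as the PR reporter screen, HEK293T PR-UAS-bla cells received compounds for 16 hr at 37C and were then lysed with CellTiter-Glo; luminescence was read 30 min later at room temperature.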

[3] = qHTS assay to identify small molecule antagonists of the TGF-beta/Smad signaling pathway - cell viability counter screen (AID 1346824); note: nearly all actives have a fitted effect of over 50% in size; note: potency is the fitted concentration of half-maximal effect
How it was run: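 SBE-bla HEK 293T cells, incubated overnight, then compound plus 0.25 ng/mL TGF-beta1 (stock added) for 5 hr at 37 C. Viability was read in the same wells by CellTiter-Glo luminescence after 30 min at room temperature.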

[4] = qHTS assay to identify small molecule agonists of the TGF-beta/Smad signaling pathway (AID 1346859; active = well fitted activation curve with a large enough effect in the signal ratio in the repeat runs, not every such curve was filed as active; the % refers to the signal ratio; note: series mostly up to about 77 µM)
How it was run: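 Beta-lactamase reporter activity downstream of Smad binding elements was measured in stably transfected HEK 293T cells; compounds were incubated for 5 hr, substrate for 2 hr at room temperature.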

[5] = target: Thyrotropin-releasing hormone receptor (Homo sapiens) (UniProt P34981); experiment: qHTS assay to identify small molecule antagonists of the thyrotropin-releasing hormone receptor (TRHR) signaling pathway (AID 1346877; active = well fitted inhibition curve with a large enough effect in the repeat runs, not every such curve was filed as active; note: series mostly up to about 51 µM)
Chain of Thyrotropin-releasing hormone receptor (Homo sapiens) (P34981 whole entry, looked up): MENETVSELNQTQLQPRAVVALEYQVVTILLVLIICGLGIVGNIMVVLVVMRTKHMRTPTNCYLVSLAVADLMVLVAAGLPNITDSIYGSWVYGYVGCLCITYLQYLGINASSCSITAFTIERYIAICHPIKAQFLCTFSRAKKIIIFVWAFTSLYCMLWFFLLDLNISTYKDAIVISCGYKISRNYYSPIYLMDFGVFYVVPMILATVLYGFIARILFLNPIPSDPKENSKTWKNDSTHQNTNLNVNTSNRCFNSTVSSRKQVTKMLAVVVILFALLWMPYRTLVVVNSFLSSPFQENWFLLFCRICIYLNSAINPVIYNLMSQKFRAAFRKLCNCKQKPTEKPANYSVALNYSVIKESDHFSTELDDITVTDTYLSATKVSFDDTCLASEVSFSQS
How it was run: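 TRHR-expressing HEK293 cells were seeded, cultured 18 h at 37 °C, then loaded with calcium dye for 2 h. Compounds were pre-incubated 5 min at room temperature before 1 nM TRH (final) was added, and kinetic fluorescence was recorded for 3 min.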

[6] = target: Thyrotropin-releasing hormone receptor (Homo sapiens) (UniProt P34981); experiment: qHTS assay to identify small molecule agonists of the thyrotropin-releasing hormone receptor (TRHR) signaling pathway (AID 1346891; calls by dose curve; note: series mostly up to about 58 µM)
How it was run: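 Overnight-plated (18 h, 37 °C, 5% CO2) TRHR-Hek293 cells; 2 h calcium dye at 37 °C; compound in DMSO; 3-min kinetic fluorescence read.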

[7] = Human pregnane X receptor (PXR) small molecule agonists, qHTS cell viability counter screen (AID 1346977); note: nearly all actives have a fitted effect of over 50% in size; note: potency is the fitted concentration of half-maximal effect
How it was run: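 After a 5hr pre-incubation, PXR-Luc HepG2 cells received compounds plus positive control in DMSO and were kept 24hr at 37C. Cell viability was quantified by fluorescence from CellTiter-Fluor added for the final hour.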

[8] = Caspase-3/7 induction in HepG2 cells by small molecules, qHTS assay (AID 1346978); note: nearly all actives have a fitted effect of over 15% in size
How it was run: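 Wild-type HepG2 cells, 2,000/well, settled 5 hr at 37 C and 5% CO2, then compound-treated for 17 hr; caspase-3/7 activity read by luminescent Caspase-Glo 3/7 after 30 min at room temperature.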

[9] = Caspase-3/7 induction in CHO-K1 cells by small molecules, qHTS cell viability counter screen (AID 1346979); note: nearly all actives have a fitted effect of over 35% in size; note: potency is the fitted concentration of half-maximal effect
How it was run: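 Multiplexed with Caspase-Glo 3/7 in CHO-K1 cells, this counter screen added CellTiter-Fluor after 16hr of compound exposure and recorded fluorescence 1hr later.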

[10] = qHTS assay to identify small molecule agonists of the TGF-beta/Smad signaling pathway - cell viability counter screen (AID 1346829); note: nearly all actives have a fitted effect of over 45% in size; note: potency is the fitted concentration of half-maximal effect
How it was run: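 In parallel with the Smad reporter read, viability of HEK 293T cells stably carrying SBE-bla is quantified by ATP luminescence following 5 hr compound treatment.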

Structure (SMILES) | Potency [1] | Potency [2] | Potency [3] | outcome [4] | outcome [5] | Potency [6] | Potency [7] | outcome [8] | Potency [9] | Potency [10]
CC(Cc1cccc(C(F)(F)F)c1)NCCOC(=O)c1ccccc1 (centres undefined) | inactive | inactive | inactive | inactive |  |  |  |  |  | 
Cc1ccc(C(=O)C(C)CN2CCCCC2)cc1 (centres undefined) | inactive | inactive | inactive | inactive | inactive | inactive | inactive | inactive | inactive | 
c1ccc(CNCc2ccccc2)cc1 | inactive | inactive | inactive | inactive |  |  | inactive | inactive | inactive | inactive
COc1cc(C(C)(C)C)c(O)c(C(C)(C)C)c1 | inactive | inactive | inactive | inactive |  | inactive |  | inactive | inactive | inactive
O=C(O)Cc1cc(I)c(Oc2ccc(O)c(I)c2)c(I)c1 | inactive | inactive | inactive |  | inactive | inactive |  | inactive | inactive | inactive
CN1CCN(C2=Nc3ccccc3Sc3ccc(Cl)cc32)CC1 | inactive | inactive | inactive |  | inactive | inactive | inactive | inactive | inactive | inactive
CC(C)(C)C1CCCCC1O (centres undefined) | inactive | inactive | inactive | inactive |  |  | inactive | inactive |  | inactive
SC1CCCC1 | inactive | inactive | inactive | inactive |  |  | inactive | inactive | inactive | inactive
Cc1c(Cn2ccnc2)c2ccccc2n1CCC(=O)O | inactive | inactive | inactive | inactive |  |  | inactive | inactive | inactive | inactive
CCCCCOC(=O)COc1cc(N2C(=O)C3=C(CCCC3)C2=O)c(F)cc1Cl | inactive | inactive | inactive | inactive |  |  |  | inactive | inactive | inactive
O=C(O)c1cccc(N(Cc2cccnc2)c2ccc(OC(F)F)c(OC(F)F)c2)c1 | inactive | inactive | inactive |  |  |  | inactive | inactive | 68.6 µM (active) | inactive
NC(N)=NN=C(/C=C/c1ccc([N+](=O)[O-])o1)/C=C/c1ccc([N+](=O)[O-])o1 | 23.7 µM (active) | 23.7 µM (active) | 23.9 µM (active) | inactive |  |  | 6.68 µM (active) | inactive | 5.31 µM (active) | 21.3 µM (active)
CC(=O)NCCCS(=O)(=O)O | inactive | inactive | inactive | inactive |  |  | inactive | inactive | inactive | inactive
CCOc1cc(OCC)c(C(=O)CCC(=O)O)cc1OCC | inactive | inactive | inactive |  | inactive |  |  | inactive | inactive | inactive
CCCCCCCCCC(=O)OCC | inactive | inactive | inactive | inactive |  |  | inactive | inactive | inactive | inactive
Cn1c(NCCN(CCO)CCCc2ccc([N+](=O)[O-])cc2)cc(=O)n(C)c1=O | inactive | inactive | inactive | inactive |  | inactive | inactive | inactive | inactive | 
Cn1c(=O)c2c(ncn2CC(O)CO)n(C)c1=O (centres undefined) | inactive |  | inactive | inactive | inactive | inactive | inactive | inactive | inactive | inactive
CC(=O)/C(C)=C/C1C(C)=CCCC1(C)C (centres undefined) | inactive |  | inactive | inactive | inactive |  | inactive | inactive | inactive | inactive

Reference: PubChem BioAssay (Tox21)
